Drawing on PubChem BioAssay (EPA / NIEHS), this text covers AC50 and outcome for 39 compounds.

Structures are written as SMILES. Activity calls are given as the source filed them. The calls were made as follows: active = hit-call score of the fitted dose curve at least 0.9, where 1 is the maximum; inactive = score below 0.9.

Chain of Retinoic acid receptor alpha (Homo sapiens) (P10276 whole entry, looked up): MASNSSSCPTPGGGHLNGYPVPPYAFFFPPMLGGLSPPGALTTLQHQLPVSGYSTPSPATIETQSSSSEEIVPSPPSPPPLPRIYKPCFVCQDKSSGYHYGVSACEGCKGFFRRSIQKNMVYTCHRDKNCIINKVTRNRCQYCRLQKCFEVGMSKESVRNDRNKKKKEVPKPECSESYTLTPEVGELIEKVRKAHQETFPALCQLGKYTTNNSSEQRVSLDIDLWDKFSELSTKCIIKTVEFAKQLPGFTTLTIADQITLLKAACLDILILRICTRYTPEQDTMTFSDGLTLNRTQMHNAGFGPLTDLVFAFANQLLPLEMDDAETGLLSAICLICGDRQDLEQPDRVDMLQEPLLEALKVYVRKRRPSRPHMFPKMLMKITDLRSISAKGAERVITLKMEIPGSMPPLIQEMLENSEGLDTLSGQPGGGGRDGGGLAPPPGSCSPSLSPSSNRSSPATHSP
Chain of Transcription factor E2F1 (Homo sapiens) (Q01094 whole entry, looked up): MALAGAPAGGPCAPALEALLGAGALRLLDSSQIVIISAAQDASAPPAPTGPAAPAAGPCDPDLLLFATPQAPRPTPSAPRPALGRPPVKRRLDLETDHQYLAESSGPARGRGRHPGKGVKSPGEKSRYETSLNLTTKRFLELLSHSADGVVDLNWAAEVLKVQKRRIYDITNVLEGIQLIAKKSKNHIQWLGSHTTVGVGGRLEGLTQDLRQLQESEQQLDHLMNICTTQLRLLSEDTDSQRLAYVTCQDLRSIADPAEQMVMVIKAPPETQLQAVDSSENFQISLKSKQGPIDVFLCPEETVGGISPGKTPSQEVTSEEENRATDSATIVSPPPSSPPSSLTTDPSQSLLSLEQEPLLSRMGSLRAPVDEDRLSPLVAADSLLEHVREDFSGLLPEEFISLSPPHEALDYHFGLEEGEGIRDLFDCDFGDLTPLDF

Test system in one assay: not listed separately
The assay can be described thus: ATG_BRE_CIS: Attagene CIS-FACTORIAL HepG2 Assay for human Bone Morphogenetic Protein (BMP) Response Element (BRE) (AID 2282933). The note with it: HepG2 BMP response element reporter, Attagene transcription factor profiling; actives raise or lower the signal. The procedure, abridged: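 Read-out: reporter mRNA induction quantified by RT-PCR and capillary electrophoresis after 24 h chemical exposure of transfected HepG2 cells. Endogenous factor activity on the BMP response element; gain or loss fitted against DMSO baseline.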
The AC50 is the concentration giving half of the maximal activity seen. Take `CCOP(=S)(OCC)SCn1nnc2ccccc2c1=O`: the AC50 was 173 µM (active).
Regarding `CC(C)(C)OOC(C)(C)C`, the result was inactive.
For `CN(C)C(=O)Cl`, the result was inactive.
`CCCCc1ccc(O)cc1`: the compound was called inactive.
On the same count and under the same terms, the same measure for `c1ccc(OP(Oc2ccccc2)Oc2ccccc2)cc1`: “inactive”; for `CC(Cl)(Cl)C(=O)O`: “inactive”.
Same read-out and setting: with `OCC(F)(F)OC(F)(F)C(F)(F)OC(F)(F)C(F)(F)OC(F)(F)CO` the entry was “inactive”; with `O=C(O)C1C(C(=O)O)C2(Cl)C(Cl)=C(Cl)C1(Cl)C2(Cl)Cl` (stereo unspecified), “inactive”; with `O=P1(N(CCCl)CCCl)NCCCO1` (stereo unspecified), “inactive”.
Consider `O=C(O)C(F)(OC(F)(F)C(F)(F)C(F)(F)F)C(F)(F)F` (stereo unspecified), for which the outcome was inactive.
The same measure, in the same setting: with `CCCCc1ccccc1` the entry was “inactive”; with `N#Cc1cc([N+](=O)[O-])ccc1N`, “inactive”.

For the next assay, the target named is Retinoic acid receptor alpha (Homo sapiens) (UniProt P10276). The assay can be described thus: ATG_DR5_RAR_CIS: Attagene CIS-FACTORIAL HepG2 Assay for human Retinoic Acid Receptor Alpha (RARE), DR5 submotif (AID 2282934). Conditions: HepG2 Attagene cis-factorial RARE DR5 reporter, mRNA; actives raise or lower the signal. Summed up:
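HepG2, transient cis-reporter transfection, 24 h exposure. mRNA readout: RT-PCR, FAM label, HpaI cut, capillary electrophoresis. DMSO baseline, gain/loss fitting.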
Consider `CC(C)(C)N(NC(=O)c1ccc(Cl)cc1)C(=O)c1ccccc1`, for which the call was inactive.
On the same count and under the same terms, the same measure for `CCCCCCCc1ccc(O)cc1`: “inactive”; for `O=C(O)C=CC(F)(C(F)(F)F)C(F)(F)F`: “inactive”; for `O=S(=O)(F)C(F)(F)C(F)(F)C(F)(F)C(F)(F)C(F)(F)C(F)(F)C(F)(F)C(F)(F)F`: “inactive”.
The same measure, in the same setting: the same measure for `N#Cc1c(-c2ccc(Cl)cc2)[nH]c(C(F)(F)F)c1Br`: “inactive”; for `O=[N+]([O-])c1ccc(Cl)c(Cl)c1`: “inactive”.
On the same count and under the same terms, the same measure for `CC(O)C#N` (stereo unspecified): “inactive”.
Regarding `C=C(C)C(=O)OCC1CO1` (stereo unspecified), the outcome was inactive.
In the case of `CCCCN(CC)C(=O)SCCC`, the call was inactive.
As for `ClC(Cl)c1ccccc1`, the compound was called inactive.
As for `c1ccc2c(c1)sc1ccccc12`, the compound was classed as inactive.
Still for that read-out and setting: with `Cc1ccc([N+](=O)[O-])cc1C` the entry was “inactive”; with `OCC(F)(F)OC(F)(F)C(F)(F)OC(F)(F)CO`, “inactive”; with `CCOP(=S)(Oc1ccc([N+](=O)[O-])cc1)c1ccccc1` (stereo unspecified), “inactive”.
Still for that read-out and setting: the same measure for `CCOP(=S)(OCC)SCn1nnc2ccccc2c1=O`: “inactive”.
For the compound `Nc1ccc(Sc2ccc(N)cc2)cc1`, the result was inactive.
The same measure, in the same setting: the same measure for `CN(C)C(=O)Cl`: “inactive”; for `CCCCc1ccc(O)cc1`: “inactive”; for `OCC(F)(F)OC(F)(F)C(F)(F)OC(F)(F)C(F)(F)OC(F)(F)CO`: “inactive”.
The same measure, in the same setting: with `O=C(O)C(F)(OC(F)(F)C(F)(F)C(F)(F)F)C(F)(F)F` (stereo unspecified) the entry was “inactive”.
Turning to `N#Cc1cc([N+](=O)[O-])ccc1N`, the compound was classed as inactive.

Another assay has as its target Transcription factor E2F1 (Homo sapiens) (UniProt Q01094). The experiment in a line: ATG_E2F_CIS: Attagene CIS-FACTORIAL HepG2 Assay for human E2F Transcription Factor 1 (AID 2282935). The note with it: HepG2 Attagene cis-reporter, E2F reporter RNA transcripts; actives raise or lower the signal. Summed up:
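Gain or loss of reporter transcript, fitted against DMSO, reflects E2F1-driven transcription. Transiently transfected HepG2 dosed 24 h before RNA isolation. Quantified by fluorescent RT-PCR products separated by capillary electrophoresis.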
Consider `CCOS(=O)(=O)OCC`, for which the compound was called inactive.
On to `ClC(Cl)(Cl)c1ccccc1`, for which the result was inactive.
Same read-out and setting: with `CC(C)(C)N(NC(=O)c1ccc(Cl)cc1)C(=O)c1ccccc1` the entry was “inactive”.
Regarding `CCN(CC)c1ccccc1`, the compound was called inactive.
On to `CCCCN(CCCC)SN(C)C(=O)Oc1cccc2c1OC(C)(C)C2`, for which the compound was classed as inactive.
As for `CCOP(=S)(OCC)SCSCC`, the compound was called inactive.
The same measure, in the same setting: with `CCCCCCCc1ccc(O)cc1` the entry was “inactive”; with `O=C(O)C=CC(F)(C(F)(F)F)C(F)(F)F`, “inactive”.
Still for that read-out and setting: with `CC(Cc1ccc(OCC(=O)O)cc1)NCC(O)c1csc(C(F)(F)F)n1` (stereo unspecified) the entry was “inactive”.
For `CCC(C)(C)c1ccc(O)cc1`, the AC50 is 52.4 µM (active).
Regarding `O=S(=O)(F)C(F)(F)C(F)(F)C(F)(F)C(F)(F)C(F)(F)C(F)(F)C(F)(F)C(F)(F)F`, the compound was classed as inactive.
On to `N#Cc1c(-c2ccc(Cl)cc2)[nH]c(C(F)(F)F)c1Br`, for which the compound was called inactive.
On the same count and under the same terms, the same measure for `O=P(Oc1ccccc1)(Oc1ccccc1)Oc1ccccc1`: “inactive”; for `O=[N+]([O-])c1ccc(Cl)c(Cl)c1`: “inactive”; for `C/C(=N\NC(=O)Nc1cc(F)cc(F)c1)c1ncccc1C(=O)O`: “inactive”.
`Nc1ccc(Cl)cc1`: the outcome was inactive.
Turning to `CC(O)C#N` (stereo unspecified), the call was inactive.
Regarding `C=C(C)C(=O)OCC1CO1` (stereo unspecified), the outcome was inactive.
Consider `CCCCN(CC)C(=O)SCCC`, for which the call was inactive.
On the same count and under the same terms, with `CCCCN(CCCC)N=O` the entry was “inactive”.
Take `ClC(Cl)c1ccccc1`: the compound was called inactive.
On the same count and under the same terms, with `c1ccc2c(c1)sc1ccccc12` the entry was “inactive”; with `Cc1ccc([N+](=O)[O-])cc1C`, “inactive”.
On the same count and under the same terms, with `CCC1(c2ccccc2)C(=O)N=C(O)NC1=O` (stereo unspecified) the entry was “inactive”; with `OCC(F)(F)OC(F)(F)C(F)(F)OC(F)(F)CO`, “inactive”; with `CCOP(=S)(Oc1ccc([N+](=O)[O-])cc1)c1ccccc1` (stereo unspecified), “inactive”.
On the same count and under the same terms, the same measure for `CCOP(=S)(OCC)SCn1nnc2ccccc2c1=O`: “inactive”; for `CC(C)(C)OOC(C)(C)C`: “inactive”.
For the compound `Nc1ccc(Sc2ccc(N)cc2)cc1`, the compound was called inactive.
Same read-out and setting: the same measure for `CN(C)C(=O)Cl`: “inactive”; for `CCCCc1ccc(O)cc1`: “inactive”.
For the compound `c1ccc(OP(Oc2ccccc2)Oc2ccccc2)cc1`, the compound was called inactive.
For the compound `CC(Cl)(Cl)C(=O)O`, the compound was classed as inactive.
Same read-out and setting: with `OCC(F)(F)OC(F)(F)C(F)(F)OC(F)(F)C(F)(F)OC(F)(F)CO` the entry was “inactive”; with `O=C(O)C1C(C(=O)O)C2(Cl)C(Cl)=C(Cl)C1(Cl)C2(Cl)Cl` (stereo unspecified), “inactive”.
On the same count and under the same terms, the same measure for `O=P1(N(CCCl)CCCl)NCCCO1` (stereo unspecified): “inactive”.
On the same count and under the same terms, the same measure for `O=C(O)C(F)(OC(F)(F)C(F)(F)C(F)(F)F)C(F)(F)F` (stereo unspecified): “inactive”; for `CCCCc1ccccc1`: “inactive”; for `N#Cc1cc([N+](=O)[O-])ccc1N`: “inactive”.

Test system in the next assay: not listed separately
The assay can be described thus: ATG_E_Box_CIS: Attagene CIS-FACTORIAL HepG2 Assay for human Enhancer Box (E-box) (AID 2282936). The note with it: HepG2 E-box cis-reporter transcription, actives raise or lower the signal. The procedure, abridged:
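E-box-driven reporter transcripts measured in transiently transfected HepG2 after 24 h exposure: RNA reverse-transcribed, PCR-amplified, fluorescently labelled, digested and resolved by capillary electrophoresis. Gain or loss relative to DMSO.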
Take `CCOS(=O)(=O)OCC`: the outcome was inactive.
Same read-out and setting: the same measure for `ClC(Cl)(Cl)c1ccccc1`: “inactive”; for `CC(C)(C)N(NC(=O)c1ccc(Cl)cc1)C(=O)c1ccccc1`: “inactive”; for `CCN(CC)c1ccccc1`: “inactive”.
The same measure, in the same setting: with `CCCCN(CCCC)SN(C)C(=O)Oc1cccc2c1OC(C)(C)C2` the entry was “inactive”.
The same measure, in the same setting: with `CCOP(=S)(OCC)SCSCC` the entry was “inactive”; with `CCCCCCCc1ccc(O)cc1`, “inactive”.
As to `O=C(O)C=CC(F)(C(F)(F)F)C(F)(F)F`, the outcome was inactive.
Take `CC(Cc1ccc(OCC(=O)O)cc1)NCC(O)c1csc(C(F)(F)F)n1` (stereo unspecified): the result was inactive.
As to `CCC(C)(C)c1ccc(O)cc1`, the outcome was inactive.
On the same count and under the same terms, the same measure for `O=S(=O)(F)C(F)(F)C(F)(F)C(F)(F)C(F)(F)C(F)(F)C(F)(F)C(F)(F)C(F)(F)F`: “inactive”; for `N#Cc1c(-c2ccc(Cl)cc2)[nH]c(C(F)(F)F)c1Br`: “inactive”.
On to `O=P(Oc1ccccc1)(Oc1ccccc1)Oc1ccccc1`, for which the result was inactive.
Same read-out and setting: the same measure for `O=[N+]([O-])c1ccc(Cl)c(Cl)c1`: “inactive”; for `C/C(=N\NC(=O)Nc1cc(F)cc(F)c1)c1ncccc1C(=O)O`: “inactive”.
Same read-out and setting: with `Nc1ccc(Cl)cc1` the entry was “inactive”; with `CC(O)C#N` (stereo unspecified), “inactive”; with `C=C(C)C(=O)OCC1CO1` (stereo unspecified), “inactive”.
The same measure, in the same setting: with `CCCCN(CC)C(=O)SCCC` the entry was “inactive”; with `CCCCN(CCCC)N=O`, “inactive”.
Regarding `ClC(Cl)c1ccccc1`, the outcome was inactive.
Same read-out and setting: with `c1ccc2c(c1)sc1ccccc12` the entry was “inactive”.
Consider `Cc1ccc([N+](=O)[O-])cc1C`, for which the result was inactive.
Same read-out and setting: the same measure for `CCC1(c2ccccc2)C(=O)N=C(O)NC1=O` (stereo unspecified): “inactive”.
Consider `OCC(F)(F)OC(F)(F)C(F)(F)OC(F)(F)CO`, for which the result was inactive.
Same read-out and setting: the same measure for `CCOP(=S)(Oc1ccc([N+](=O)[O-])cc1)c1ccccc1` (stereo unspecified): “inactive”.
On the same count and under the same terms, with `CCOP(=S)(OCC)SCn1nnc2ccccc2c1=O` the entry was “inactive”; with `CC(C)(C)OOC(C)(C)C`, “inactive”.
As to `Nc1ccc(Sc2ccc(N)cc2)cc1`, the outcome was inactive.
Regarding `CN(C)C(=O)Cl`, the result was inactive.
In the case of `CCCCc1ccc(O)cc1`, the outcome was inactive.
On to `c1ccc(OP(Oc2ccccc2)Oc2ccccc2)cc1`, for which the outcome was inactive.
As to `CC(Cl)(Cl)C(=O)O`, the outcome was inactive.
Same read-out and setting: with `OCC(F)(F)OC(F)(F)C(F)(F)OC(F)(F)C(F)(F)OC(F)(F)CO` the entry was “inactive”; with `O=C(O)C1C(C(=O)O)C2(Cl)C(Cl)=C(Cl)C1(Cl)C2(Cl)Cl` (stereo unspecified), “inactive”.
On the same count and under the same terms, the same measure for `O=P1(N(CCCl)CCCl)NCCCO1` (stereo unspecified): “inactive”.
As for `O=C(O)C(F)(OC(F)(F)C(F)(F)C(F)(F)F)C(F)(F)F` (stereo unspecified), the result was inactive.
Still for that read-out and setting: the same measure for `CCCCc1ccccc1`: “inactive”; for `N#Cc1cc([N+](=O)[O-])ccc1N`: “inactive”.
